Shown are actives, neighbours in structure and some others; about 3.5% of the full set was active somewhere.
KCNK3 block – human KCNK3 channel inhibition, primary screen | actives 0.84% (n = 340,000) | CHO-KCNK3 thallium flux, FluxOR fluorescence; active compounds read low | B-score at 10 µM;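 active means B-score under library mean minus 4 SD, starting fluorescence ratio at most library mean plus 5 SD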;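 further: more negative B-score means stronger inhibition of thallium flux through KCNK3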
KCNK9 block – inhibitors of human KCNK9 two-pore domain potassium channel. Q9NPC2. HEK293 KCNK9, FluxOR thallium flux fluorescence; active compounds read low. B-score at 10 µM. actives 1.2% (n = 310,000). AID 488922;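 active means ratio B-score over 3 SD below the library mean, with starting fluorescence within 5 SD of its mean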;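 further: negative B-score means less thallium flux so channel inhibition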
TMEM16A inh – inhibitors of mouse TMEM16A calcium-activated chloride channel | Q8BHY3 | HEK293 TMEM16A/YFP iodide influx fluorescence, ionomycin | normalized B-score (activity score, 25-100; higher = stronger inhibition) at 10 µM | actives 1.2% (n = 310,000);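 active means ratio plate-corrected score three or more library SD toward inhibition, starting fluorescence score within five deviations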;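 further: score derived from kinetic fluorescence span divided by baseline fluorescence per well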
Kir21 inh – blocks the mouse Kir2.1 inward-rectifier potassium channel | P35561 | HEK293-Kir2.1, FluxOR thallium flux fluorescence; active compounds read low | B-score at 10 µM | actives 0.85% (n = 310,000);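 active means fluorescence ratio B-score at or below minus 3 SD of library scores, with starting-brightness B-score within 2 SD, cut at about -4.2 in these data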;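 further: channel flux triggered by added potassium and thallium sulfate stimulus; B-score of peak minus minimum fluorescence over baseline after thallium stimulus; more negative B-score means stronger Kir2.1 block with less thallium influx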
Target sequence (P35561 whole entry, looked up): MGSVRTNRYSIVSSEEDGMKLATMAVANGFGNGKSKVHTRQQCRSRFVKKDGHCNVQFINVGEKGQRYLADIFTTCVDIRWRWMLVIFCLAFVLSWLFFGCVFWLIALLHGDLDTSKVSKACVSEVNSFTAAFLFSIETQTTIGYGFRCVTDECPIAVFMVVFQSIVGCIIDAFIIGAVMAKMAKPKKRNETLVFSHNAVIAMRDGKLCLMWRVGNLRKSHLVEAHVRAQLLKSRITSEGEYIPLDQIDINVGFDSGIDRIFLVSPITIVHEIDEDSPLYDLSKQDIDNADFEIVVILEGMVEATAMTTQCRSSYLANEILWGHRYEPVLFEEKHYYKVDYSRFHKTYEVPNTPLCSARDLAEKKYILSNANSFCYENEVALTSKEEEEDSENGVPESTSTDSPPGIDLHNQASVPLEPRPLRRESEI
TMEM16A act – activates or potentiates the mouse TMEM16A chloride channel; HEK293 TMEM16A/YFP-H148Q/I152L, iodide quench fluorescence; active compounds read low; B-score at 10 µM; actives 0.3% (n = 340,000);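 active means fluorescence-ratio B-score plate-corrected deviation score at least 3 library SD below zero, with starting fluorescence score within 5 deviations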;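 further: channel opened by trigger with iodide after compound preincubation; score built on the fluorescence ratio of max minus min over baseline; more negative score means more quench and so TMEM16A activation or potentiation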
KCNK9 inh conf – confirmation of human KCNK9 potassium channel inhibitors; shares compounds with KCNK9 block; inhibition, % at 10 µM; HEK293 KCNK9 cells, FluxOR thallium flux fluorescence; AID 492992; actives 43% (n = 4,900);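 active means thallium signal inhibited by more than 5 SD of the compound-free buffer control wells, on both duplicate plates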;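 further: 0% = assay buffer control wells without compound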
Kir21 sel – selectivity of KCNK9 modulators against mouse Kir2.1; Kir2.1 cells, FluxOR thallium flux fluorescence; actives 4% (n = 4,900); inhibition, % at 10 µM; shares compounds with KCNK9 block;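 active means thallium signal drop more than 5 SD beyond the mean of the no-compound control wells, seen in both duplicate plates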;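 further: signal is fluorescence rise after thallium addition divided by baseline fluorescence; plate controls were assay buffer only for no effect and full block by chlorpromazine control for full effect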
KCNK9 uninduced – non-induced cell nonspecific activity of KCNK9 modulators. shares compounds with KCNK9 block. non-induced KCNK9-HEK293, FluxOR thallium flux. inhibition, % at 10 µM. actives 40% (n = 4,900). AID 492997;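 active means thallium signal drop beyond 5 SD of the untreated control mean, on both duplicate plates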;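 further: plate controls were buffer only IC0 wells for no effect and SID17386958 at its maximal inhibitory level for full effect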
TMEM16A reconf – reconfirmed blocker of mouse TMEM16A calcium-activated chloride channel; AID 652189; HEK293 TMEM16A/YFP-H148Q, iodide quench fluorescence; ionomycin added to raise cell calcium; inhibition, % at 10 µM; actives 39% (n = 2,300); shares compounds with TMEM16A inh;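 active means mean duplicate percent inhibition, scaled so buffer wells are 0 and the reference blocker 100, over three buffer SD above buffer mean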
HEK293 Ca mobil – counter-screen for TMEM16A inhibitors: effect on calcium mobilization; shares compounds with TMEM16A inh; actives 2% (n = 2,300); calcium response (% of ionomycin), % at 10 µM; TMEM16A/YFP HEK293, Fluo4 calcium mobilization;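 active means duplicate-averaged calcium signal over 20% of the ionomycin maximum, relative to buffer baseline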;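 further: each well's signal is peak minus trough fluorescence divided by its pre-addition baseline; 0% = buffer wells and 100% = ionomycin wells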
YFP-HEK293 quench – parental YFP-HEK293 iodide quench counter-screen activity | YFP ratio F(max-min)/F0 at 10 µM | 2,300 tested, under 10 active | shares compounds with TMEM16A inh | ionomycin | AID 652233;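 active means yellow fluorescent protein signal ratio exceeding the buffer control mean by over 5 SD of those controls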;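 further: ratio is mean of duplicate wells from kinetic YFP trace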
ClC-1 inh – rat ClC-1 inhibition, TMEM16A specificity screen; CHO ClC-1-YFP, iodide influx fluorescence quench; iodide control reads 0, buffer control 100; AID 652236; 2,300 tested, under 10 active; shares compounds with TMEM16A inh; ratio percent, % at 10 µM;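 active means duplicate-mean ratio percent above the mean of iodide-only control wells, which defines zero, plus 5 of their SD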;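 further: higher percent means stronger block of ClC-1 iodide influx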
KCNK3 inh conf – human KCNK3 channel inhibition, confirmation assay | shares compounds with KCNK3 block | CHO-KCNK3 thallium flux, FluxOR fluorescence; 0% buffer, 100% carvedilol maximal block | ratio percent of control, % at 10 µM | actives 99% (n = 2,400);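 active means ratio percent of control, averaged over triplicates, above buffer control mean plus 5 SD, cut at about 64% in these data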;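 further: ratio is the fluorescence rise from min to max over baseline after thallium stimulus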
KCNK3 uninduced – KCNK3 inhibitor counter-screen hit in non-induced cells. shares compounds with KCNK3 block. non-induced KCNK3 parental cells, FluxOR thallium flux; active compounds read low. thallium flux ratio (lower = more inhibition) at 10 µM. actives 40% (n = 2,400);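 active means thallium flux ratio, averaged over three wells, more than 5 SD below the buffer control mean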;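 further: host cells are CHO cells without KCNK3 induction; ratio is peak minus trough fluorescence over baseline then normalized to buffer controls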
* = called active by the depositor; i = inactive; · = no result given; ! = not confirmed by another sample.

SMILES	KCNK3 block	KCNK9 block	TMEM16A inh	Kir21 inh	TMEM16A act	KCNK9 inh conf	Kir21 sel	KCNK9 uninduced	KCNK3 inh conf	KCNK3 uninduced	others
COc1ccc(N2CCN(c3ncnc4scc(-c5ccccc5)c34)CC2)cc1	-11*	-12*	i	-0.01	i	28%*	i	i	117*	i
CCOc1ccccc1NC(=O)C(OC(=O)c1ccccc1O)c1ccccc1 (stereo not drawn)	i	i	i	-1.6	i	·	·	·	·	·
O=C(CC(c1ccc(F)cc1)c1ccco1)Nc1nccs1 (stereo not drawn)	-11*	-8.1*	i	0.22	i	32%*	i	34%*	110*	0.16*
CSc1ccc(Cl)c(C(=O)NNC(=O)c2csc(N3CCOCC3)n2)c1	i	i	i	-0.46	i	·	·	·	·	·
C/C(=N/N1CCN(Cc2cccc3ccccc23)CC1)c1ccco1	i	i	i	-0.41	i	i	i	i	·	·
CCCc1cc(C(=O)N2CCCC(C(=O)c3cccc4ccccc34)C2)n(C)n1 (stereo not drawn)	i	i	i	-0.66	i	·	·	·	·	·
Cc1ccccc1CN(C)Cc1cc(=O)oc2c(C)c(C)ccc12	-11*	i	i	-2.1	i	·	·	·	118*	0.14*
Cc1ccccc1Nc1nc(Nc2ccccc2C)nc(SC2=NCCS2)n1	-13*	-9.9*	25*	-1.1	i	37%*	i	26%*	124*	0.12*
COc1ccc(-c2n(Cc3ccccc3)c3ccccc3[n+]2Cc2ccccc2)cc1	i	-11*	25*	-1.4	i	i	43%*	i	·	·
CCOc1ccc(Oc2ccc(-c3nnc(-c4ccccc4)o3)cc2[N+](=O)[O-])cc1	i	i	i	0.32	i	·	·	·	·	·
Cc1ccc(CSc2nc3ccccc3c(=O)n2CCCC(=O)NCc2ccco2)cc1	i	i	i	-0.98	i	·	·	·	·	·
CCCOc1ccccc1Cn1c(=O)oc2ccc(C)cc21	-8.7*	-10*	100*	-1	i	52%*	i	46%*	115*	i	TMEM16A reconf=i;HEK293 Ca mobil=i;YFP-HEK293 quench=-1.1;ClC-1 inh=-10
O=C(CN1C(=O)c2ccccc2C1=O)Nc1cccc(Cl)c1	i	i	i	-0.42	i	·	·	·	·	·
O=C(CCCSc1nnc(SCCCC(=O)c2ccc(F)cc2)s1)c1ccc(F)cc1	-11*	i	25*	-0.2	i	i	i	i	100*	i
CC(C)(C)OC(=O)N1CCN(C(=O)c2[nH]cnc2C(=O)Nc2ccc(Cl)cc2)CC1	i	·	·	·	i	·	·	·	·	·
COc1ccccc1NC(=O)CC(c1ccc(F)cc1)c1ccco1 (stereo not drawn)	i	-10*	i	-0.25	i	36%*	i	30%*	121*	0.15*
S=C(c1c[nH]c2ccc(Br)cc12)N1CCOCC1	i	-8.7*	i	-1.7	i	50%*	i	i	·	·
CCCOC(=O)c1ccc(NC(=O)c2ccccc2[N+](=O)[O-])cc1	-8.8*	-8.2*	i	1.2	i	48%*	i	i	105*	i
CC(C)(C)n1nnnc1C(c1cccs1)N(Cc1ccccc1)Cc1ccco1 (stereo not drawn)	-12*	-19*	i	-0.81	i	66%*	i	46%*	113*	0.15*
O=C(NNC(=O)c1cc(-c2ccccc2)nc2ccccc12)c1csc(N2CCOCC2)n1	i	i	i	-0.4	i	·	·	·	·	·
CCOc1ccccc1NC(=O)c1cccc2c1C(=O)N(C1CCCCC1)C2	-11*	-9.1*	i	2.1	i	38%*	i	33%*	100*	i
CCc1c(C)sc2nc3c(C(=O)N4CCOCC4)cc(C(=O)c4cc(F)ccc4O)cn3c(=O)c12	-8.8*	-13*	i	-2.2	i	i	i	24%*	96*	i
Fc1ccccc1Cc1noc(CN2CCN(C/C=C/c3ccccc3)CC2)n1	i	i	i	-0.65	i	i	i	i	·	·
Cc1ccc(NC(N)=S)cc1C	i	i	i	-0.01	i	·	·	·	·	·
COC(=O)[C@H](CCSC)NC(=O)N1CCN(c2cccc(C(F)(F)F)c2)CC1	i	-8.8*	i	-1.7	i	58%*	i	i	84*	i
SMILES	KCNK3 block	KCNK9 block	TMEM16A inh	Kir21 inh	TMEM16A act	KCNK9 inh conf	Kir21 sel	KCNK9 uninduced	KCNK3 inh conf	KCNK3 uninduced	others
O=S1(=O)C=C(Oc2ccc3ccccc3c2)c2ccccc21	-9.7*	-9.6*	i	0.26	i	40%*	i	42%*	107*	i
COc1ccc2ccc(=O)oc2c1CC=C(C)C	-12*	-15*	i	0.02	i	72%*	i	38%*	104*	i
COc1cc2nc(SCc3c(C)noc3C)n(CCC3=CCCCC3)c(=O)c2cc1OC	-10*	-14*	i	0.25	i	28%*	32%*	32%*	125*	0.14*
Fc1ccccc1-c1nnc2ccc3ccccc3n12	i	i	i	1.4	i	·	·	·	·	·
Cc1sc(NC(=O)c2ccco2)c(CN2CCN(c3ccccc3)CC2)c1C	i	-9.9*	i	-0.06	i	35%*	i	35%*	113*	i
O=C(c1ccc(COc2ccccc2Cl)o1)N1CCN(Cc2ccc3c(c2)OCO3)CC1	-11*!	-12*	i	-0.63	i	47%*	i	25%*	123*	i

From PubChem
